± gives the standard deviation.

In one experiment the test system is MILI (PIWIL2) piRISC loaded with L1MC piRNA (26 nt). Kind of experiment: pre-steady-state target cleavage rate (min^-1); guide: L1MC piRNA 5'p-UAACUAAAUACUAUGCAAGCUGUAGG; MIWI and MILI are mouse PIWI proteins and EfPiwi is from a freshwater sponge; tags in brackets are library labels; higher = faster piRNA-guided slicing of the target. Conditions: auxiliary factor: 500 nM mouse GTSF1. On the procedure:
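Cleave-'n-Seq: a library of target RNAs (target site embedded in constant flanks, ACAGCATTCCGCGTTAGTGATATCCG... 5' flank; DNA-blocked outside the site) at 0.1 nM was incubated with 1 nM active mouse MILI or MIWI piRISC (synthetic 5'-monophosphorylated piRNA guide) with or without 500 nM mouse GTSF1 at 33 °C for 1 min to 16 h. Uncleaved targets were sequenced and normalised to non-target controls, and the pooled three trials were fitted to a burst-and-steady-state model to give the pre-steady-state cleavage rate (min^-1; k3 is constrained to at most 1e-4). Sequence is the target site only; target names encode pairing extent (gX:gY) and contiguous / 1-mismatch / 2-mismatch / bulge geometry. Fits with R² ≤ 0 are excluded.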
Regarding UCCUGGAUGUGGUUGCAUAGAAUUUAGUUA, the “pre-steady-state target cleavage rate” value amounted to 0.0151 ± 0.0063.

Turning to UCCUCCUACAGCUUGGAUAGUAUUAAGUUA, the “pre-steady-state target cleavage rate” value is 0.134 ± 0.017.

UCCUCCUAAGCUUGCAUAGUAUUUAGUUA: the “pre-steady-state target cleavage rate” value was 0.23 ± 0.015.

Regarding UCCUGGAUCACCUAGCAUAGUAUUUAGUUA, the “pre-steady-state target cleavage rate” value turned out to be 0.17 ± 0.025.

For the sequence UCCUCCUACAGCUUGGAUAGUAUUUACAAA, the “pre-steady-state target cleavage rate” value worked out at 0.021 ± 0.0081.

Consider UCCUGCUACAGCAUGCAAAGUAUUUAGUUA, for which the “pre-steady-state target cleavage rate” value turned out to be 0.163 ± 0.015.

UCCUGGAUGUCGUUGCAAAGUAUUUAGUAA: the “pre-steady-state target cleavage rate” value was 0.0183 ± 0.0061.

Turning to UCCUCGUACAGCAUGCAUAGUAUUUAGUUA, the “pre-steady-state target cleavage rate” value came to 0.262 ± 0.015.

As for UCCUGCUUCAGCUUGCAUAGUAUUUAGUAA, the “pre-steady-state target cleavage rate” value worked out at 0.224 ± 0.025.

On to UCCUGGAACUAGCUUGCAUAGUAUUUAGUUA, for which the “pre-steady-state target cleavage rate” value turned out to be 0.132 ± 0.021.

As for UCCUCCUACAGCUUGCAUAGUAUUUUCUUA, the “pre-steady-state target cleavage rate” value is 0.126 ± 0.027.

Take UCCUGGUACAGCUUGCAUUGUAUUUACAAA: the “pre-steady-state target cleavage rate” value worked out at 0.0165 ± 0.0077.

As for UCCUCCAACAGCUUGCAUAGUAUUUUCAAA, the “pre-steady-state target cleavage rate” value worked out at 0.0817 ± 0.015.

In the case of UCCUGGAUGUCCUGGCAUAGUAUUUAGUUA, the “pre-steady-state target cleavage rate” value was found to be 0.066 ± 0.013.

Consider UCCUGGAACAGCUUGCAUAGAAUUAAGUUA, for which the “pre-steady-state target cleavage rate” value stood at 0.051 ± 0.014.

Take UCCUGGUACAGCUUGCAUUGUAUAUAGUUA: the “pre-steady-state target cleavage rate” value stood at 0.087 ± 0.018.

UCCUGGAUGAGCUUGCAUAGUAUUUAGGUA: the “pre-steady-state target cleavage rate” value was 0.166 ± 0.04.

Consider UCCUCCUACAGCUUGCCUAGUAUUUAGUUA, for which the “pre-steady-state target cleavage rate” value was 0.253 ± 0.022.

For UCCUGGAUGUCGUUGCAUAGUAGUUUAGUUA, the “pre-steady-state target cleavage rate” value stood at 0.0297 ± 0.0098.

UCCUGGAUGUCGAUGCAUAGUAUAUUAGUUA: the “pre-steady-state target cleavage rate” value is 0.0713 ± 0.015.

For UCCUGGAUGUCGAACGAGAGUAUUUAGUUA, the “pre-steady-state target cleavage rate” value is less than 0.0001.

For UCCUGGAUCAGCAUGCAUAGUAAUUAGUUA, the “pre-steady-state target cleavage rate” value turned out to be 0.181 ± 0.025.

Consider UCCUGGUAGCAGCUUGCAUAGUAUUUAGUUA, for which the “pre-steady-state target cleavage rate” value worked out at 0.286 ± 0.019.

The same experiment, now with this note: auxiliary factor: none (no GTSF1).
As for UCCUGGAUGUGGUUGCAUAGAAUUUAGUUA, the “pre-steady-state target cleavage rate” value is 0.00318 ± 0.0028.

As to UCCUCCUACAGCUUGGAUAGUAUUAAGUUA, the “pre-steady-state target cleavage rate” value was 0.00275 ± 0.0027.

Consider UCCUCCUAAGCUUGCAUAGUAUUUAGUUA, for which the “pre-steady-state target cleavage rate” value turned out to be 0.00512 ± 0.002.

For the sequence UCCUGGAUCACCUAGCAUAGUAUUUAGUUA, the “pre-steady-state target cleavage rate” value is 0.00435 ± 0.0029.

On to UCCUGCUACAGCAUGCAAAGUAUUUAGUUA, for which the “pre-steady-state target cleavage rate” value was determined as 0.00807 ± 0.0029.

Turning to UCCUGGAUGUCGUUGCAAAGUAUUUAGUAA, the “pre-steady-state target cleavage rate” value amounted to 0.00357 ± 0.0021.

UCCUCGUACAGCAUGCAUAGUAUUUAGUUA: the “pre-steady-state target cleavage rate” value came out at 0.0102 ± 0.0022.

With UCCUGCUUCAGCUUGCAUAGUAUUUAGUAA, the “pre-steady-state target cleavage rate” value stood at 0.00397 ± 0.002.

As for UCCUGGAACUAGCUUGCAUAGUAUUUAGUUA, the “pre-steady-state target cleavage rate” value stood at 0.00841 ± 0.0027.

For the sequence UCCUGGAUGUCCUGGCAUAGUAUUUAGUUA, the “pre-steady-state target cleavage rate” value is 0.00414 ± 0.0026.

For UCCUGGUACAGCUUGCAUUGUAUAUAGUUA, the “pre-steady-state target cleavage rate” value was 0.00415 ± 0.0033.

With UCCUCCUACAGCUUGCCUAGUAUUUAGUUA, the “pre-steady-state target cleavage rate” value stood at 0.00736 ± 0.002.

For the sequence UCCUGGAUGUCGUUGCAUAGUAGUUUAGUUA, the “pre-steady-state target cleavage rate” value turned out to be 0.0066 ± 0.0025.

Turning to UCCUGGAUGUCGAUGCAUAGUAUAUUAGUUA, the “pre-steady-state target cleavage rate” value is 0.00716 ± 0.0023.

In the case of UCCUGGAUGUCGAACGAGAGUAUUUAGUUA, the “pre-steady-state target cleavage rate” value is less than 0.0001.

With UCCUGGAUCAGCAUGCAUAGUAAUUAGUUA, the “pre-steady-state target cleavage rate” value was found to be 0.00637 ± 0.0027.

On to UCCUGGUAGCAGCUUGCAUAGUAUUUAGUUA, for which the “pre-steady-state target cleavage rate” value was determined as 0.0162 ± 0.0048.

The record behind these values is the supplement of paper PMC10338343.
